HIF-2a inh: HIF-2a inhibition; 786-0 RCC cells HIF-2a reporter, luciferase luminescence, overnight; inhibition, % at 18.8 µM; hit rate 0.72% among 360,000; AID 624352;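 active = inhibition of the luminescence signal of 40% or more relative to plate controls, in a single-dose primary screen at 18.75 µM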
TWEAK-Fn14 inh: TWEAK-Fn14 signaling inhibition. TWEAK-stimulated Fn14 reporter cells, luciferase luminescence, 8 h. inhibition, % at 10 µM. hit rate 2% among 360,000; in the data active = inhibition above about 50%
CF NFkB block: inhibitors of cystic fibrosis induced NF-kB | KKLEB NF-kB-GFP reporter, PAF-induced, GFP fluorescence overnight | inhibition, % at 5 µM | hit rate 0.86% among 360,000 | AID 588850;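 active = at least 50% inhibition at 5 µM, scaled per plate between neutral and stimulator controls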;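 also: PAF is a Pseudomonas aeruginosa culture filtrate used as stimulus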
TROY NFkB inh: blocks TROY-dependent signaling in reporter cells. Q293 LMP1-TROYcd NF-kB luciferase reporter, 4 h. inhibition, % at 10 µM. hit rate 0.98% among 360,000. AID 1347056;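 active = compounds whose plate-normalised and pattern-corrected inhibition of the luciferase reporter signal at the single screening dose is 50% or more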
KKLEB tox: counter-screen for CF NF-kB inhibitors: cytotoxicity. KKLEB CF airway cells viability, ATPlite luminescence, overnight; hits give low values; cells stimulated with P. aeruginosa culture filtrate. AID 602141. hit rate 0.36% among 360,000. activity change (cytotoxicity), % at 5 µM;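 active = corrected activity change at or below -50% at 5 µM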
Peg3 prom inh: inhibitors of Peg3 promoter. HeLa PEG-Prom luciferase reporter, luminescence, overnight. inhibition, % at 20 µM. hit rate 1.7% among 360,000. AID 588405;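 active = inhibition of at least 50% at 20 µM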
Hits are given with their value; . = inactive; / = no result shown. Only some compounds are listed: those with a hit (about 4% of all), similar ones and a draw of the others.

SMILES	HIF-2a inh	TWEAK-Fn14 inh	CF NFkB block	TROY NFkB inh	KKLEB tox	Peg3 prom inh
COc1cc2ccccc2cc1C(=O)OCC(=O)c1c(N)n(C)c(=O)n(C)c1=O	.	.	.	.	.	.
Cc1sc(NC(=O)CCCC(=O)O)c(C(N)=O)c1-c1ccccc1	78	53	.	.	.	.
Cc1cccc2sc(N(CCCN(C)C)C(=O)CCc3ccccc3)nc12	.	.	.	.	.	104
COc1cc(/C=C2\SC(=O)N(c3cccc(Cl)c3)C2=O)cc([N+](=O)[O-])c1O	.	.	.	.	.	.
CCOC(=O)c1c2c3c(cccc3n(C)c1=O)C(=O)c1ccccc1-2	.	.	.	.	.	.
Cc1nn(C)c(C)c1NS(=O)(=O)c1ccccc1	.	.	.	/	.	.
CCOC(=O)C1CCN(C(=O)c2cc3c(ccc4ccccc43)o2)CC1	.	.	.	.	.	.
CN1CCN(c2nc3ccccn3c(=O)c2C=C(C#N)C#N)CC1	.	.	.	.	.	.
COc1ccc(C2c3sc(=O)[nH]c3SC3C4CCC(C4)C23)cc1 (centres undefined)	.	64	.	/	.	.
CCc1ccc(-c2csc(NC(=O)c3cccnc3)n2)cc1	.	61	.	.	.	.
Cc1ccc(NC(=O)CSc2nnc(-c3ccc(S(=O)(=O)N4CCCC4)cc3)o2)cc1C	.	.	.	.	.	60.1
COC1=C(Nc2ccc(C)cc2)C(=O)c2ccccc2C1=O	.	.	.	.	.	.
CC(Sc1ccc(S(=O)(=O)N(C)C)cn1)C(=O)NC1CCCC1 (centres undefined)	.	.	.	.	.	.
O=C(Nc1cccc([N+](=O)[O-])c1)c1ccc([N+](=O)[O-])o1	.	.	70.0	.	.	.
CCN1CCN(c2ncnc3scc(-c4ccc(OC)cc4)c23)CC1	.	91	.	.	.	.
Cc1c(C)c2ccc(OCC(=O)Nc3nccs3)cc2oc1=O	.	90.5	.	.	.	.
Cc1ccc(OCC(=O)Nc2ccon2)c([N+](=O)[O-])c1	.	.	.	.	.	.
Cc1nc(S(=O)(=O)Nc2ccc3c(c2)OCCO3)cn1C	.	.	.	.	.	.
COC(=O)c1cc2ccccc2c(=O)s1	.	85.1	.	/	.	.
O=c1[nH]c(CSc2nc3ccccc3o2)nc2c1cnn2-c1ccccc1	.	.	.	.	.	53
O=C(/C=C/Sc1ccccc1)c1ccccc1	.	90	.	.	.	79
O=c1cc(-c2ccco2)oc2c1ccc1ccccc12	.	.	.	.	.	.
Cc1csc(=O)n1CCC(=O)OCC(=O)NNC(=O)c1ccccc1	.	.	.	.	.	.
O=C(NC1CCCCC1)c1ccc(CS(=O)Cc2ccc(Cl)cc2)o1 (centres undefined)	.	.	.	.	.	.
O=C(Nc1ccccc1N1CCOCC1)c1cnccn1	.	.	.	.	.	.
SMILES	HIF-2a inh	TWEAK-Fn14 inh	CF NFkB block	TROY NFkB inh	KKLEB tox	Peg3 prom inh
O=C(O)c1ccc(NC(C(=O)c2ccccc2)c2ccccc2)cc1 (centres undefined)	.	.	.	.	.	.
Cc1c(C(=O)N(CCO)Cc2ccccc2)oc2c(F)cccc12	.	.	.	.	.	.
Cc1cc(NC(=O)COc2coc(CN3CCN(c4ccc(F)cc4)CC3)cc2=O)no1	.	.	.	.	.	.
CCCCn1c(N)c(N(CC(C)C)C(=O)C2=NN(c3ccccc3)C(=O)CC2)c(=O)[nH]c1=O	.	.	.	.	.	.
COc1ccc(OC)c(NC(=O)Cc2csc(NC(=O)Nc3ccccc3OC)n2)c1	.	.	.	.	.	54
O=[N+]([O-])c1ccc(O)c(C=Nc2ccc3c(c2)OCCO3)c1	.	67.4	.	55.5	.	.
N#Cc1ccc(OCC(=O)OCC(=O)Nc2sccc2C(N)=O)cc1	.	.	.	.	.	.
COc1ccc(-c2nc(CSCC(=O)NCc3ccco3)c(C)o2)cc1	.	69.2	.	.	.	.
CCOC(=O)c1c(C)[nH]c(C(=O)CSc2ccccc2)c1C	.	67	.	.	.	.

Compound activity (PubChem)
